High-throughput results (PubChem BioAssay)
D1 PAM: human D1 dopamine receptor positive modulation | P21728 | HEK293 TREx D1 cells, calcium flux, dopamine EC20 potentiation | potentiation, % at 10 µM | hit rate 0.036% among 360,000; in the data active = potentiation above about 30%; also: 0% is about no effect
D1 ag: agonists of human D1 dopamine receptor; P21728; activation, % at 2 µM; AID 504660; HEK293 T-REx D1 cells, calcium flux, agonist mode; hit rate 1% among 360,000; also: 0% is about no effect
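Tetracycline-induced HEK293 TREx D1 cells, force-coupled to calcium signalling, were dye-loaded with a no-wash calcium kit. Compound was pin-added after a 10 s baseline. Fluorescence was read kinetically at 1 cycle/s for 180 s, with calcium rises flagged as agonism.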
TRHR enhancer: allosteric enhancers of human TRH receptor | hit rate 0.66% among 360,000 | enhancement, % at 2 µM | TRHR cells, fluo-8 calcium fluorescence, EC20 TRH enhancement | P34981; in the data active = enhancement above about 30%; also: 0% is about no effect
Target sequence (P34981 whole entry, looked up): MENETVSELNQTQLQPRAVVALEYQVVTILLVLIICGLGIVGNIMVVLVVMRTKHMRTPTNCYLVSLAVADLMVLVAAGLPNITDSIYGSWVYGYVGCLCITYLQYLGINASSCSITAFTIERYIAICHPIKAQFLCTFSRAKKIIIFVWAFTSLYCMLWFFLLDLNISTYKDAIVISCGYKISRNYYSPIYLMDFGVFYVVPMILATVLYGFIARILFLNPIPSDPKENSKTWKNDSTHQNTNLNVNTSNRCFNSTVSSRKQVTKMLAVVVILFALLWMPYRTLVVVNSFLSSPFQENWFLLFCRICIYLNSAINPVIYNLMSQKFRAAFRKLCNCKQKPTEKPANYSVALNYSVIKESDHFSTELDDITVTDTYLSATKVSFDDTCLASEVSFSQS
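Enhancer read-out: after compound pinning and an initial kinetic agonist-mode read, an EC20 of TRH (10 nM final) was injected and fluo-8 calcium signal (Ex 480/Em 530) followed at 1 s/cycle for 100 cycles in TRHR-expressing cells.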
D1 antag: antagonists of human D1 dopamine receptor; P21728; HEK293 TREx D1 cells, calcium flux, dopamine EC80; active compounds read low; hit rate 3.2% among 360,000; AID 504652; activity change, negative = inhibition, % at 10 µM; in the data active = activity change below about -30%; also: % is scaled to controls: 0 for no effect and ±100 for the full control effect
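HEK293 T-REx cells expressing inducible, force-coupled D1 receptor; no-wash Ca dye, 30–90 min RT. Cmpd → 180 s read at 1 Hz → EC80 DA → 180 s read.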
TRHR agonist: TRH receptor (human) agonism. P34981. TRHR cells, calcium flux fluo-8, FDSS agonist mode. activation, % at 2 µM. hit rate 0.18% among 360,000. AID 493084; also: 0% is about no effect
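In this calcium-flux screen, cells bearing human TRHR are dye-loaded with fluo-8, baselined for 10 cycles, then exposed to library compounds; positive kinetic calcium responses during the agonist phase mark hits, with TRH as control.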
The depositor's hits bear a star; x = no result shown. An excerpt weighted towards active compounds, which were near 4.6% of everything screened. Rule as the data show it, unless noted: active = activation above about 30%; inactive = the rest.

SMILES	D1 PAM	D1 ag	TRHR enhancer	D1 antag	TRHR agonist
O=C(Oc1ccc(Cl)cc1)c1cc(-c2ccc3c(c2)OCCO3)on1	-1.6	17.1	5.6	-2.6	0.1
COc1c(C)cccc1C(=O)Nc1ccc(Cl)c(-c2nc3cc(C)ccc3o2)c1	-5.2	4.0	-5.4	-14.6	2.3
COc1ccc(Cl)cc1NC(=O)CNc1ccccc1N1CCOCC1	-6.4	2.7	-0.3	-34.9*	0.2
Cc1ccc(CN2C(=O)C3(c4ccccc42)N(c2cccc(C(F)(F)F)c2)C(=O)CS3(=O)=O)cc1 (stereo unspecified)	-1.4	3.6	13.1	2.8	0.3
CCCS(=O)(=O)c1nc(S(=O)(=O)c2ccc(C)cc2)c(NCCCOC(C)C)s1	-1.6	36.5*	5.7	-40.7*	-0.8
COc1cccc(/C=C/C(=O)c2ccc(NS(=O)(=O)c3ccc(C)cc3)cc2)c1	-4.5	2.5	4.9	-59.7*	-0.1
CCOC(=O)CNC(=O)COc1ccc(Cl)cc1Br	2.2	0.4	-0.7	5.4	-0.8
CCN(CC(=O)Nc1ccc(NC(C)=O)cc1)C(=O)CCCOc1ccc(C(C)(C)C)cc1	6.6	31.8*	4.9	0.0	1.1
CCc1nc(NC(C)(C)C)c2cnn(-c3ccccc3)c2n1	5.7	32.4*	-5.4	32.1	0.8
Cc1ccc(/C=C/c2onc(C)c2S(=O)(=O)N2CCC(C(=O)Nc3ccc(C)c(N(C)C)c3)CC2)cc1	-3.2	3.9	2.9	-12.9	0.2
COc1c(/C=N/Nc2ccc([N+](=O)[O-])cc2[N+](=O)[O-])c(C)nn1-c1ccccc1	-0.1	0.1	16.2	-33.1*	-0.2
c1coc(CNC2CCCCC2)c1	-4.7	1.2	9.3	-3.3	-0.2
COc1ccccc1N(CC(=O)N/N=C(\C)c1cccc(Br)c1)S(C)(=O)=O	-5.8	0.4	-3.4	-30.2*	-0.5
O=C(COC(=O)Cc1ccccc1F)Nc1ccc(SC(F)F)cc1	-7.0	7.9	-6.3	-34.9*	0.5
COC(=O)c1[nH]c2ccc(Cl)cc2c1NC(=O)CN1CCc2cc(OC)c(OC)cc2C1	-2.5	1.4	-8.5	-5.9	0.0
Cc1ccc(-c2nnn(CC(=O)N(c3cccc(F)c3)C(C(=O)NC(C)(C)C)c3ccco3)n2)o1 (stereo unspecified)	-2.0	0.1	-0.8	-38.8*	0.1
COc1ccccc1NC(=O)CC1C(=O)NCCN1C(=O)Nc1ccc(Cl)c(Cl)c1 (stereo unspecified)	-5.2	4.0	-10.8	-30.4*	1.0
CCc1ccc(S(=O)(=O)NCCc2csc(C)n2)s1	-0.7	0.9	-4.2	-37.3*	0.3
COCCCn1c(=O)c2sccc2n(Cc2cccc(F)c2)c1=O	-3.2	2.7	-11.5	-36.3*	-0.6
O=C(NC(=S)NCCC1=CCCCC1)c1ccc(Br)o1	-5.0	4.2	-7.5	-31.6*	-0.1
Cc1ccc(-c2csc(NC(=O)c3c(C)noc3C)n2)cc1	4.8	0.9	1.8	-14.3	-1.0
CCc1ccc(NCc2cc3cc4c(cc3n(CC(=O)Nc3ccc(C)cc3)c2=O)OCO4)cc1	-2.4	48.5*	-6.0	2.2	-1.2
CNC(=S)N1CCN(C(c2ccccc2)c2ccccc2)CC1	-6.3	-0.5	5.9	-2.0	-1.1
Cc1nc(-c2ccc(S(=O)(=O)N3CCCN(CCc4ccccc4)CC3)s2)cs1	-3.8	31.1*	-1.4	-21.8	1.4
COc1cc(CCC(=O)N2CC(C)OC(C)C2)cc(OC)c1OC (stereo unspecified)	2.8	2.2	-1.2	-2.8	-0.1
SMILES	D1 PAM	D1 ag	TRHR enhancer	D1 antag	TRHR agonist
COc1ccccc1N(CC(=O)NCCc1ccccc1)S(C)(=O)=O	-1.8	-0.3	14.2	19.3	-0.3
CCOCCCNC(=O)c1cc(Sc2cccc(Cl)c2)nc2ccccc12	-3.0	6.7	-11.8	-59.7*	-0.6
Cc1ccc(CNC(=O)c2cccc(-n3cnnn3)c2)cc1	-1.2	-0.4	30.0*	14.8	0.0
CCn1c(CCNC(=O)c2ccc(OC)cc2)nnc1SCc1ccc(Cl)c(Cl)c1	-8.3	10.0	-7.6	-21.4	-0.2
COc1cccc(CN(C)C(=O)c2ccc(Oc3ccccc3)cc2)c1OC	-7.3	32.3*	-4.1	2.0	-2.1
COc1ccc(S(=O)(=O)N(CCc2ccccc2)CC(=O)Nc2cc(C)cc(C)c2)cc1OC	1.0	6.7	2.7	-36.2*	-0.5
CC(C)/C=C/CN1CCN(CCCc2ccccc2)C(CCO)C1 (stereo unspecified)	-1.9	3.2	33.9*	0.8	0.0
CCOc1ccccc1C(=O)Nc1ccc(NC(=O)c2ccccc2)cc1	-1.9	2.2	33.5*	4.8	1.2
CCCCCn1c(C(C)NC(=O)CCC)nc2ccccc21 (stereo unspecified)	-5.5	0.2	0.3	-30.1*	-0.7
COc1ccc2c(c1)CC(NC(=O)Nc1cc(Cl)ccc1OC)CO2 (stereo unspecified)	-3.9	2.3	-5.1	-11.6	-0.6
Cc1c(C)n(C)c2ccc(C(=O)NCCCN3CCN(c4ccccc4F)CC3)cc12	-10.4	0.4	3.7	-10.5	-0.3
O=[N+]([O-])c1ccc(-n2nnnc2-c2ccccc2)cc1	1.4	-3.6	35.6*	-7.1	0.0
O=C(Cn1cc(CNCc2ccccc2)nn1)Nc1cc(C(F)(F)F)ccc1Cl	-6.2	2.8	3.3	-0.1	0.0
CN1CCN(c2ccc(Cl)cc2NC(=O)CN2C(=O)NC(C)(c3ccccc3)C2=O)CC1 (stereo unspecified)	-3.0	-0.5	-4.7	-10.3	0.1
COc1ccc(NCc2cc3cc4c(cc3n(CC(=O)Nc3ccc(C)cc3)c2=O)OCO4)cc1	-0.1	57.4*	-1.5	1.9	22.0
Cc1ccc(-n2ncc3c(NCCCn4ccnc4)ncnc32)cc1	-1.0	-3.2	30.9*	-12.6	-0.3
O=C(NCc1ccc(Cl)cc1)c1ccc(OCC2CCCO2)cc1 (stereo unspecified)	-4.7	3.7	-4.7	-14.0	-0.1
O=C(NCc1cccs1)C1CCC(CNS(=O)(=O)c2ccccc2)CC1 (stereo unspecified)	-8.1	2.5	0.1	-33.4*	-0.4
COc1ccc2cc(C(=O)N/N=C/c3sc4ccccc4c3O)ccc2c1	-7.6	108.3*	-1.3	-3.1	32.6*
CCOc1ccc(NC(=O)c2c(NCc3cccnc3)sc3c2CCCC3)cc1	-4.3	2.3	-4.3	-12.2	-0.5
CC1=Nc2ccccc2/C1=C\c1nc(-c2ccccc2)oc1O	-3.0	26.6	28.6	-8.1	9.4
O=C(CN1CCN(S(=O)(=O)c2ccccc2F)CC1)Nc1ccnn1C1CCCC1	-9.9	6.4	0.4	-39.8*	-0.2
Cn1c2ccccc2c2cnn(CC(=O)NCCCN3CCN(c4ccccc4F)CC3)c(=O)c21	-5.4	10.5	4.2	-62.7*	1.2
